Results published in PubChem BioAssay AID1159580 (chemical genetic matrix, 2015).
Several values for one entry are separate records, joined by “and”; a condition that tells them apart may be missing. Equal entries are not always repeated. About 2,000 (36%) of roughly 5,500 compounds were called active. About 18% were inconclusive and are not listed. No stated cut-off is given here; in the data, active means normalized growth mostly below about 0.91 (no sharp cut-off); inconclusive means no clear call, values can overlap the other calls; inactive means mostly above about 0.92. The list shows a part of the results.

Assay: chemical genetic growth profiling, strain panel (AID 1159580);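 further: tested at 20 µM; growth read once vehicle control cultures reached saturation at 30 °C; 1 = growth at the plate median or of vehicle wells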
Details: S. cerevisiae deletion strains, growth OD

Measured: normalized growth

O=C(O[C@@H]1Cc2c(O)cc(O)cc2O[C@@H]1c1cc(O)c(=O)c2c(O)c(O)cc([C@H]3Oc4cc(O)cc(O)c4C[C@H]3OC(=O)c3cc(O)c(O)c(O)c3)c2c1)c1cc(O)c(O)c(O)c1
0.59 (active) and 1.02 (inactive): locus YJL095W, strain BCK1, stronger effect = lower value
0.856 (active) and 1.02 (inactive): locus YHR030C, strain SLT2, stronger effect = lower value
active: locus YAL013W, strain DEP1, stronger effect = lower value 0.633 | locus YAL021C, strain ccr4, stronger effect = lower value 0.0843 | locus YAL026C, strain drs2, stronger effect = lower value 0.432 | locus YAL030W, strain snc1, stronger effect = lower value 0.604 | locus YBL061C, strain skt5, stronger effect = lower value 0.513 | locus YBR009C, strain hhf1, stronger effect = lower value 0.434 | locus YBR023C, strain chs3, stronger effect = lower value 0.43 | locus YBR231C, strain swc5, stronger effect = lower value 0.418 | locus YBR279W, strain paf1, stronger effect = lower value 0.554 | locus YCL011C, strain gbp2, stronger effect = lower value 0.509 | locus YCL016C, strain dcc1, stronger effect = lower value 0.754 | locus YCL061C, strain MRC1, stronger effect = lower value 0.724 | locus YCL069W, strain vba3, stronger effect = lower value 0.776 | locus YCR088W, strain abp1, stronger effect = lower value 0.892 | locus YDL005C, strain med2, stronger effect = lower value 0.821 | locus YDL035C, strain GPR1, stronger effect = lower value 0.658 | locus YDL040C, strain nat1, stronger effect = lower value 0.868 | locus YDL074C, strain BRE1, stronger effect = lower value 0.58 | locus YDL101C, strain DUN1, stronger effect = lower value 0.706 | locus YDL134C, strain PPH21, stronger effect = lower value 0.741 | locus YDR069C, strain doa4, stronger effect = lower value 0.105 | locus YDR137W, strain rgp1, stronger effect = lower value 0.485 | locus YDR150W, strain NUM1, stronger effect = lower value 0.851 | locus YDR159W, strain sac3, stronger effect = lower value 0.735 | locus YDR162C, strain NBP2, stronger effect = lower value 0.344 | locus YDR195W, strain ref2 0.76 | locus YDR297W, strain sur2, stronger effect = lower value 0.45 | locus YDR334W, strain swr1, stronger effect = lower value 0.468 | locus YDR335W, strain msn5, stronger effect = lower value 0.604 | locus YDR502C, strain sam2, stronger effect = lower value 0.866 | locus YEL003W, strain gim4, stronger effect = lower value 0.527 | locus YEL037C, strain rad23, stronger effect = lower value 0.686 | locus YEL061C, strain CIN8, stronger effect = lower value 0.817 | locus YER015W, strain faa2, stronger effect = lower value 0.305 | locus YER016W, strain bim1, stronger effect = lower value 0.823 | locus YER111C, strain swi4, stronger effect = lower value 0.692 | locus YER155C, strain BEM2 (second series), stronger effect = lower value 0.836 | locus YER167W, strain BCK2, stronger effect = lower value 0.896 | locus YFR010W, strain ubp6, stronger effect = lower value 0.571 | locus YGL086W, strain mad1, stronger effect = lower value 0.893 | locus YGL167C, strain pmr1, stronger effect = lower value 0.551 | locus YGL173C, strain kem1, stronger effect = lower value 0.181 | locus YGL240W, strain doc1, stronger effect = lower value 0.693 | locus YGL248W, strain PDE1, stronger effect = lower value 0.681 | locus YGL253W, strain hxk2, stronger effect = lower value 0.555 | locus YGR078C, strain PAC10, stronger effect = lower value 0.787 | locus YGR135W, strain pre9, stronger effect = lower value 0.828 | locus YGR229C, strain SMI1, stronger effect = lower value 0.0949 | locus YHR013C, strain ard1, stronger effect = lower value 0.322 | locus YHR027C, strain rpn1, stronger effect = lower value 0.186 | locus YHR129C, strain ARP1, stronger effect = lower value 0.845 | locus YHR142W, strain chs7, stronger effect = lower value 0.493 | locus YIL066C, strain RNR3, stronger effect = lower value 0.509 | locus YIL073C, strain SPO22, stronger effect = lower value 0.196 | locus YJL092W, strain hpr5, stronger effect = lower value 0.856 | locus YJL095W, strain BCK1 (second series), stronger effect = lower value 0.269 | locus YJL129C, strain trk1, stronger effect = lower value 0.812 | locus YJL154C, strain vps35, stronger effect = lower value 0.842 | locus YJL164C, strain tpk1, stronger effect = lower value 0.419 | locus YJL166W, strain qcr8, stronger effect = lower value 0.371 | locus YJL187C, strain SWE1 (second series), stronger effect = lower value 0.512 | locus YJL187C, strain SWE1, stronger effect = lower value 0.457 | locus YJR043C, strain POL32, stronger effect = lower value 0.599
inactive: locus YBR021W, strain FUR4, stronger effect = lower value 0.986 | locus YBR171W, strain sec66, stronger effect = lower value 0.918 | locus YBR229C, strain ROT2, stronger effect = lower value 0.981 | locus YCL029C, strain bik1, stronger effect = lower value 0.966 | locus YDL185W, strain tfp1, stronger effect = lower value 0.995 | locus YDL192W, strain arf1, stronger effect = lower value 0.955 | locus YDR001C, strain nth1, stronger effect = lower value 0.962 | locus YDR101C, strain arx1, stronger effect = lower value 1 | locus YDR318W, strain mcm21, stronger effect = lower value 0.981 | locus YDR388W, stronger effect = lower value 1.01 | locus YDR392W, strain spt3, stronger effect = lower value 0.81 | locus YEL061C, strain CIN8 (second series), stronger effect = lower value 0.915 | locus YER110C, stronger effect = lower value 1.04 | locus YER155C, strain BEM2, stronger effect = lower value 1 | locus YGL078C, strain dbp3, stronger effect = lower value 1.02 | locus YGL227W, strain vid30, stronger effect = lower value 0.989 | locus YGR252W, strain gcn5, stronger effect = lower value 0.896 | locus YHR079C, strain IRE1 (second series), stronger effect = lower value 1.01 | locus YHR079C, strain IRE1, stronger effect = lower value 1.04 | locus YHR094C, strain hxt1, stronger effect = lower value 1.04 | locus YHR200W, strain rpn10, stronger effect = lower value 0.969 | locus YIL125W, strain kgd1, stronger effect = lower value 1.04 | locus YIR030C, strain dcg1, stronger effect = lower value 1.03 | locus YJL115W, strain asf1, stronger effect = lower value 0.91 | locus YJL134W, strain LCB3, stronger effect = lower value 0.965 | locus YJL168C, strain set2, stronger effect = lower value 1.01 | locus YJR066W, strain TOR1, stronger effect = lower value 0.96
